Compound activity as filed in PubChem BioAssay.
Shown are actives, neighbours in structure and some others; about 1.2% of the full set was active somewhere.
CASP6 VEID inh: caspase-6 (human) enzyme inhibition | AID 686996 | inhibition, % at 12.5 µM | hit rate 0.53% among 350,000 | purified caspase-6, Z-VEID-R110 cleavage fluorescence;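 active = mean inhibition across replicates at least about 35%, with every replicate also reaching that limit, limit read from the data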
RAD52 inh: RAD52 (human) annealing inhibition; P43351; recombinant RAD52 DNA annealing, FRET fluorescence; inhibition, % at 18.7 µM; hit rate 0.46% among 360,000; AID 651710;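 active = every replicate showing at least 50% inhibition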
NSD2 HMT inh: NSD2 (human) methyltransferase inhibition | NSD2 peptide methylation, AlphaScreen, 120 min | inhibition, % at 12.5 µM | hit rate 0.54% among 310,000 | AID 743445; in the data active = inhibition above about 50%
RAD54 branch: inhibitors of human RAD54 branch migration | Q92698 | RAD54 Holliday junction branch migration, FAM/BHQ fluorescence | inhibition, % at 10.4 µM | hit rate 0.14% among 360,000 | AID 602329;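 active = mean normalized replicate activity at least 40 and at least half of replicates scoring 40 or more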;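 also: inhibitors cause a drop in the FAM fluorescence signal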
N-glyco inh: blocks N-linked glycosylation in D54 reporter cells; reporter increase, % at 12.5 µM; AID 588692; hit rate 0.23% among 360,000; D54 ERlucT glycosylation luciferase reporter, 24 h; percent of 100 nM tunicamycin response;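 active = mean luciferase reporter signal, scaled so untreated is 0 and the glycosylation-blocking control 100, at or above a set limit in every replicate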;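 also: luciferase carries N-glycosylation sites so blocking glycosylation raises the light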
AlphaScreen art: AlphaScreen assay artifact in NSD2 counter-screen; shares compounds with NSD2 HMT inh; AC35, µM (titrated, usually from 10 µM); AID 1053174; hit rate 9.4% among 1,500; AlphaScreen artifact counterscreen, preloaded methylated H4 peptide; call rule not given here
Numbers stand for hits; i = inactive; nt = not tested or not shown.

SMILES	CASP6 VEID inh	RAD52 inh	NSD2 HMT inh	RAD54 branch	N-glyco inh	AlphaScreen art
CN1CCN(/N=C/c2nc(-c3ccccc3Cl)n3ccccc23)CC1	nt	nt	67	nt	i	i
NS(=O)(=O)c1ccc(N=Nc2ccc(=O)[nH]c2O)cc1	70.5	i	109.6	nt	i	i
COc1ccc(-c2ccc3n(c2=O)C[C@@H]2N[C@H]3[C@H](C(=O)N3CCCCC3)[C@H]2CO)cc1	i	i	nt	nt	nt	nt
O=C(N/N=C/c1ccc(OC(F)F)cc1)c1ccc(Br)cc1	nt	nt	i	i	i	nt
Cc1cc(C)c2c(c1)N[C@H](c1cccs1)[C@@H]1CCO[C@H]21	i	i	50	i	i	i
CCCCNC1=CC(=O)C(=O)c2ccccc21	i	i	140	nt	i	i
CCOc1ccc(CCNC(=O)c2oc3c(c2C)-c2[nH]ncc2CC3)cc1OCC	i	i	nt	i	i	nt
C[C@H]1CN([C@@H](C)CO)C(=O)c2cccc(NC(=O)CCCCCC(=O)Nc3ccccc3N)c2O[C@@H]1CN(C)Cc1ccc(-c2ccccc2)cc1	i	i	nt	nt	nt	nt
Cc1c(C(=O)N2CCN(c3ccc(F)cc3)CC2)sc2ncnc(N3CCN(c4ccccn4)CC3)c12	i	i	59	i	i	i
O=C(Nc1cc(Cl)cc(Cl)c1)N[C@H]1CC[C@@H](CCNS(=O)(=O)c2cccc(F)c2)O[C@@H]1CO	i	i	nt	i	nt	nt
C=CC[n+]1c(-c2ccc(Cl)cc2Cl)csc1Nc1c(C)n(C)n(-c2ccccc2)c1=O	i	i	50.7	i	i	i
COc1ncnc2c1sc1nc(-c3ccccc3)c3c(c12)CCCC3	nt	nt	i	nt	i	nt
CCC(=O)N1[C@H](CO)[C@@H](c2ccccc2)C12CN(Cc1ccccc1F)C2	i	i	nt	nt	nt	nt
S=C(Nc1ccc2nsnc2c1)N1CCCC1	47	i	141	i	i	i
O=C(Nc1ccc(Cc2ccncc2)cc1)c1cccc([N+](=O)[O-])c1	i	i	i	i	i	nt
C[C@H]1CN([C@@H](C)CO)C(=O)c2cccc(NC(=O)Nc3ccc(F)cc3)c2O[C@@H]1CN(C)C(=O)NC1CCCCC1	i	i	nt	i	nt	nt
C[C@@H]1CN([C@@H](C)CO)C(=O)Cc2cc(NC(=O)CCCN(C)C)ccc2O[C@@H]1CN(C)Cc1ccc(Oc2ccccc2)cc1	i	i	nt	nt	nt	nt
COc1cccc(CNc2cccc3cccnc23)c1O	nt	nt	50	i	i	i
C#CCOCCOCCOCCNc1nc(N2CCN(C(=O)[C@H](CCC(=O)O)n3cc(C(N)CO)nn3)CC2)nc(N2CCN(C(=O)[C@H](Cc3cc4ccccc4[nH]3)n3cc(C(N)[C@H](C)CC)nn3)CC2)n1 (stereo not given in full)	nt	nt	nt	i	i	nt
COc1cc(NC(=O)c2[nH]c(C)c(C(C)=O)c2C)cc(OC)c1OC	i	i	121	i	i	i
Cc1cccc(S(=O)(=O)N[C@@H]2CC[C@H](CCNC(=O)CCN3CCCCC3)O[C@H]2CO)c1	i	i	nt	i	nt	nt
COc1ccc(OCCOC(=O)c2nc3nccc(C)n3n2)cc1	i	i	i	nt	i	nt
CC(C)(C)c1ccc(Cc2nnc(SCC(=O)Nc3ccccc3F)[nH]c2=O)cc1	nt	nt	i	nt	nt	nt
O=C(CN1CCC(C(=O)c2ccc3c(c2)OCCO3)CC1)NCc1ccccc1	i	i	65	i	i	i
COc1ccc2c3c(n(C)c2c1)[C@@H](CO)N(C)CC31CN(S(=O)(=O)c2cccc(F)c2)C1	nt	i	nt	nt	nt	nt
SMILES	CASP6 VEID inh	RAD52 inh	NSD2 HMT inh	RAD54 branch	N-glyco inh	AlphaScreen art
CO[C@@H]1CN(C)C(=O)c2cc(NC(=O)C3CC3)ccc2OC[C@@H](C)N(C(=O)c2ccccc2)C[C@@H]1C	i	i	nt	i	nt	nt
Cc1cccc(/C=N/NC(=O)C(C)Nc2cccc3ccccc23)n1 (stereo not given)	nt	nt	103.5	i	i	i
C[C@@H]1CCCCO[C@H](CN(C)Cc2ccc(C(F)(F)F)cc2)[C@H](C)CN([C@H](C)CO)C(=O)c2cc(NC(=O)CCC(F)(F)F)ccc2O1	i	i	nt	i	nt	nt
CC1CC(C)CN(C(=O)c2ccc3c(c2NCCO)C(=O)c2ccccc2C3=O)C1 (stereo not given)	nt	nt	81	i	i	8.1µM
COc1cc(OC)cc(C(=O)N2CCN(C(=O)c3ccc(OC)c(OC)c3)CC2)c1	nt	nt	i	i	i	nt
CO[C@H]1CN(C)C(=O)c2cc(NC(=O)c3cc(C)on3)ccc2OC[C@H](C)N(C(=O)C2CC2)C[C@H]1C	i	i	nt	i	nt	nt
Cc1nnc(N/N=C/c2ccccc2O)n1N	50	i	101	nt	i	i
CC(C(=O)Nc1ccc(O)cc1C(=O)O)N1C(=O)/C(=C\c2cccs2)SC1=S (stereo not given)	46	i	83	i	i	i
Cc1nnc(N/N=C\c2ccc(-c3ccccc3[N+](=O)[O-])o2)n1N	i	i	93	nt	i	i
CN(C)C(=O)c1cccc(-c2ccc3n(c2=O)C[C@H]2[C@H](CO)[C@@H](C(=O)NCC(F)(F)F)[C@@H]3N2C)c1	i	i	nt	i	nt	nt
CCNC(=S)N(CCCN(CC)CC)Cc1cc2cc3c(cc2[nH]c1=O)OCO3	i	i	84	i	i	i
COc1ccc(NC(=O)Nc2ccc3c(c2)C(=O)N([C@@H](C)CO)C[C@@H](C)[C@H](CN(C)Cc2ccc(C(=O)O)cc2)O3)cc1	i	i	nt	i	nt	nt
C#CCOCCOCCOCCNc1nc(N2CCN(C(=O)[C@H](CCCCN)n3cc([C@@H](N)C(C)CC)nn3)CC2)nc(N2CCN(C(=O)[C@H](CCCCN)n3cc([C@@H](N)C(C)CC)nn3)CC2)n1 (stereo not given in full)	nt	nt	i	nt	nt	nt
C[C@@H]1CN([C@@H](C)CO)C(=O)c2cc(NC(=O)CCC(F)(F)F)ccc2O[C@@H](C)CCCCO[C@@H]1CN(C)C(=O)CCC(F)(F)F	i	i	nt	i	nt	nt
CCN(CC)Cc1c(O)c(Cl)cc2c(C)cc(=O)oc12	i	i	112.2	nt	i	i
O=C(C[C@@H]1CC[C@@H](NS(=O)(=O)c2ccc(F)cc2)[C@H](CO)O1)NCCN1CCCCC1	nt	i	nt	i	nt	nt
COc1ccc(S(=O)(=O)N(C)C[C@H]2OCCCC[C@H](C)Oc3ccc(NC(=O)Nc4c(C)noc4C)cc3C(=O)N([C@@H](C)CO)C[C@@H]2C)cc1	i	i	nt	i	nt	nt
C=CCn1c(NC(=O)c2ccc(Br)o2)c(S(=O)(=O)c2ccccc2)c2nc3ccccc3nc21	nt	nt	83.3	i	i	i
CC(=O)N1[C@@H]2Cn3c(cccc3=O)[C@H]1[C@@H](C(=O)N[C@H](C)c1ccccc1)[C@@H]2CO	i	i	nt	nt	nt	nt
CC(=O)c1c(C)nc(-c2ccc(Cl)cc2)nc1N=CN(C)C	nt	nt	66	nt	i	i
O=C(c1coc(=O)c(Br)c1)N1CCOCC1	nt	nt	140.6	nt	i	i
O=C1c2cccc(Cl)c2C(=O)c2c1cccc2N1CCCC1	nt	nt	74	i	i	1.1µM
C[C@@H]1CN([C@H](C)CO)S(=O)(=O)c2ccc(C3=CCCCC3)cc2O[C@H]1CN(C)C(=O)C1CCCCC1	i	i	nt	i	nt	nt
CC(=O)c1c(C)[nH]c(C(=O)Nc2ccc(C)cc2Br)c1C	i	i	72	i	i	i
CC(=O)Nc1ccc(S(=O)(=O)/N=C2/NC(=O)/C(=C\c3ccco3)S2)cc1	65	i	55	nt	i	i
CC(C)C#Cc1ccc2c(c1)O[C@H](CN(C)C(=O)c1cnccn1)[C@H](C)CN([C@H](C)CO)S2(=O)=O	i	i	nt	i	nt	nt
COCCCNC(=O)c1ccccc1Oc1ccccc1	nt	nt	i	i	i	nt
CCOc1cc(N2CCOCC2)c(OCC)cc1NC(C)C(=O)N1CCN(CC)CC1 (stereo not given)	70	i	90	nt	i	i
O=C(COc1ccccc1[N+](=O)[O-])Nc1ccc(NC(=O)c2cc3ccccc3o2)cc1	i	i	i	i	i	nt
Cc1ccc(N2CN=c3s/c(=C\c4ccccn4)c(=O)n3C2)cc1	nt	nt	59.4	i	i	i
